# Source: PubChem BioAssay (NCI)
# “And” between values parts separate entries of the source, which are not always exact repeats. Identical values can stand only once. This is part of a sample that, as a whole, favours compounds with a hit. Of some 83,000 tested, about 20% had one in any assay.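 Assay: single dose, 48 h. Readout: percent growth (0 = no net growth; negative = cell death). Active: <10.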 Where a structure was tested more than once in an assay, its records may differ in their call. The source made the active and inactive calls.
# Tested on: HL-60(TB) leukemia
# Assay: NCI-60 one-dose screen, 48 h (100 = growth as untreated, 0 = no growth, -100 = all killed)
# Details: 10 µM unless noted
row,SMILES,growth
1,CN(C)CCOC1(Cc2ccc(Cl)cc2Cl)CCC(C(C)(C)C)CC1 (stereo not drawn),43.9% (inactive) and 9.21% (active)
2,O=C(NCCc1ccccc1)/C(=C\c1ccc(Cl)cc1Cl)NC(=O)c1ccccc1,112% (inactive)
3,CCN(CC)CCCC(C)Nc1ccnc2cc(Oc3ccccc3)ccc12 (stereo not drawn),69% (inactive) and 97.8% (inactive)
4,O=C(O)c1ccc(=O)[nH]n1,111% (inactive)
5,COc1ccc(/C=C2/C(=O)NC(SCC(=O)N3CCN(c4cc5c(cc4F)c(=O)c(C(=O)O)cn5C4CC4)CC3)=NC2N)cc1OC (stereo not drawn),104% (inactive)
6,C=C1C(=O)O[C@H]2[C@H]1CC/C(COC(=O)NC1CCC(O)CC1)=C\CC[C@@]1(C)O[C@@H]21 (stereo partly drawn),70.6% (inactive) and 62.5% (inactive)
7,O=C(NCCCCNC(=O)OCc1ccc2c(Cl)cc(Cl)c(O)c2n1)OCc1ccc2c(Cl)cc(Cl)c(O)c2n1,-49.2% (active)
8,O=C(NCc1ccc(Cl)cc1Cl)C1CCC(=O)N1c1cccs1 (stereo not drawn),99% (inactive)
9,CC/C(=C(/c1ccc(Cl)cc1)c1ccc(OCCN2CCCC2)cc1)c1ccc(OC)cc1,65.1% (inactive)
10,CCOc1ccc(N(C)c2ccc(/C=C/C3=[N+](C)c4ccccc4C3(C)C)cc2)cc1,-43.5% (active)
11,CCCCCCCCn1ccc2cc(NC(=O)Cn3cc(CN4CCCCC4)nn3)ccc21,-18.7% (active)
12,Nc1c(C(=O)Nc2cccc(Br)c2)sc2nc3c(cc12)C(O)CCC3 (stereo not drawn),-2.37% (active)
13,O=[N+]([O-])c1ccc(N/N=C\c2cc(Br)ccc2O)nc1,11.7% (inactive) and -8.74% (active)
